Assay outcomes: PubChem BioAssay, National Center for Advancing Translational Sciences (NCATS)
This is a sample that favours compounds with a hit; in the whole collection about 19% have one here.
TDP1 cell noCPT: qHTS for Inhibitors of human tyrosyl-DNA phosphodiesterase 1 (TDP1): qHTS in cells in absence of CPT. Potency, µM (top dose mostly 46.2 µM), without a hit: top-dose activity change, negative = growth inhibition, actives largely listed as inhibitors. AID 686978, 2013. DT40 Tdp1-/- hTDP1 cells, no CPT, ATP luminescence, 48 h. 420,000 tested, 15% active; further: potency means the concentration at half of the fitted maximal effect; on the % scale 0 is the no-effect control and ±100 the full control effect; nearly all actives have a fitted effect of over 55% in size
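No-CPT arm: Tdp1-/-;hTDP1 DT40 cells (400/well) plus compounds, incubated ≥48 hr at 37 °C. Readout CellTiter-Glo luminescence.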
IL1B secr inh: qHTS for Inhibitors of Inflammasome Signaling: IL-1-beta AlphaLISA Primary Screen; THP-1 LPS/ATP IL-1B secretion, AlphaLISA, 16 h; active compounds read low; activity change, % at 57.5 µM; 360,000 tested, 4.7% active; AID 743279, 2014; in the data active means activity change below about -50%; inconclusive means mostly about -30% to -49%; further: on the % scale 0 is the no-effect control and ±100 the full control effect
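THP-1 cells pretreated 1 hr with compounds (up to 57.5 uM final), then stimulated with LPS (250 ng/mL final) plus ATP (1.25 mM final); secreted IL-1B measured by AlphaLISA after 16 hr, decreased signal indicating inhibition.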
TDP1 cell CPT: qHTS for Inhibitors of human tyrosyl-DNA phosphodiesterase 1 (TDP1): qHTS in cells in presence of CPT; chicken DT40 Tdp1-/-;hTDP1 cells + 20 nM CPT, ATP luminescence, 48 h; Potency, µM (highest dose often 46.2 µM), without a hit: top-dose activity change, negative = growth inhibition, most hits filed as inhibitors; 420,000 tested, 12% active; further: potency means the concentration at half of the fitted maximal effect; on the % scale 0 is the no-effect control and ±100 the full control effect; nearly all actives have a fitted effect of over 55% in size
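Cell growth measured by CellTiter-Glo luminescence after a minimum 48 h, 37 C compound exposure with 20 nM CPT in Tdp1-knockout DT40 cells stably expressing hTDP1, seeded 400/well; qHTS titration format.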
TGFb inhibitor: qHTS for Inhibitors of TGF-b | AID 588855, 2011 | 410,000 tested, 1.2% active | Potency, µM (top dose mostly 46.1 µM), for inactives: at the highest dose activity, negative = inhibition, hits mostly inhibitors | HepG2 CAGA-GFP TGF-b/SMAD3 reporter, GFP fluorescence, 18 h; TGF-beta stimulated, 500 pg/mL final; further: potency means the concentration at half of the fitted maximal effect; on the % scale 0 is the no-effect control and ±100 the full control effect; nearly all actives have a fitted effect of over 65% in size
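Using HEPG2 CAGA-GFP reporter cells at 1000 cells/well, we pinned test compounds, stimulated with recombinant TGF-beta (500 pg/mL final) and measured total well GFP after 18 h.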
TDP1 block: qHTS Assay for Inhibitors of Tyrosyl-DNA Phosphodiesterase (TDP1); recombinant TDP1, AlphaScreen DNA substrate cleavage; Potency, µM (series often up to 130 µM), for the others: at the top dose activity change, negative = inhibition, hits mostly inhibitors; 350,000 tested, 0.28% active; AID 485290, 2010; further: potency means the concentration at half of the fitted maximal effect; on the % scale 0 is the no-effect control and ±100 the full control effect; nearly all actives have a fitted effect of over 40% in size
Target sequence (Q9NUW8 whole entry, looked up): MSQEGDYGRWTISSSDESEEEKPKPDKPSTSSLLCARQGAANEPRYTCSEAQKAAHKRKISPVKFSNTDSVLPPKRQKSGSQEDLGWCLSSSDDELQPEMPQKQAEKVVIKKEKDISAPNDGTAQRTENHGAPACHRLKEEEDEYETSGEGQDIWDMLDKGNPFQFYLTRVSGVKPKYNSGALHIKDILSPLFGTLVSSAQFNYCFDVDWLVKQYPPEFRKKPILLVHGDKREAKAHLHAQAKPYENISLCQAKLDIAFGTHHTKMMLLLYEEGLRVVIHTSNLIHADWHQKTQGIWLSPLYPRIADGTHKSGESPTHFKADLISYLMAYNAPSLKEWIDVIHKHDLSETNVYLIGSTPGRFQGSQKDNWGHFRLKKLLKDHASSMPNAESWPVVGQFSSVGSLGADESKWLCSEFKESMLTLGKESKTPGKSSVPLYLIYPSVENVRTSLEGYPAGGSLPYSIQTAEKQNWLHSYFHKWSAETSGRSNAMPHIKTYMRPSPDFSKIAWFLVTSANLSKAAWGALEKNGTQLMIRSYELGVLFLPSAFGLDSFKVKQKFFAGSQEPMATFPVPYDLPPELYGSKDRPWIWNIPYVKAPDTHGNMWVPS
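Enzyme-compound mixtures sat 15 min at room temperature, followed by a 5 min reaction with 15 nM final substrate and 10 min with AlphaScreen beads. Recombinant human Tdp1 was used at 1 nM final.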
HepG2 tox: qHTS for Inhibitors of TGF-b: Cytotox Counterscreen; 410,000 tested, 0.76% active; AID 588856, 2011; HepG2 CAGA-GFP viability, ATP luminescence, 18 h; Potency, µM (highest dose often 46.1 µM), without a hit: at the top dose activity change, negative = cytotoxicity, usual class: cytotoxic; further: potency means the concentration at half of the fitted maximal effect
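HepG2 CAGA-GFP cells (1000/well, DMEM with 1% FBS) received compound, then TGF-beta at 500 pg/mL final, and were incubated 18 hours at 37 degrees C. Viability was read by CellTiter-Glo luminescence. Media-only wells were set as complete cell-killing and DMSO as no toxicity.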
* hit, by the source's call; [ ] = another dose, or the depositor's remark. Unless noted, the call rests on the fitted dose curve; in most records, active means well fitted curve in the direction sought with a large enough effect; inconclusive means small, poorly fitted or top-dose-only effect, or another doubt; inactive means no such curve, though single readings can be large; an effect the other way counts as inactive or inconclusive.

For CN(C)S(=O)(=O)c1cccc(NC(=S)NCCCn2ccnc2)c1 the results were TDP1 cell noCPT -20%, IL1B secr inh 29, TDP1 cell CPT -15%, TGFb inhibitor -3%, TDP1 block 4% and HepG2 tox -20%.
`CCCC(C)C(=O)Nc1ccc(S(=O)(=O)N2CCCC2)cc1` (stereo not drawn) gave TDP1 cell noCPT -6%, IL1B secr inh 6, TDP1 cell CPT 6%, TGFb inhibitor 0% and HepG2 tox 2%.
`COc1ccc(-n2nc3c(N4CCC(C(=O)NCc5cccc(F)c5)CC4)nnc(C)c3c2C)cc1` gave TDP1 cell noCPT 10µM*, TDP1 cell CPT 9.2µM*, TGFb inhibitor 10µM*, TDP1 block -14% and HepG2 tox 16µM*.
Cc1ccc2c(c1)C(=O)C(=O)N2CC(=O)OC(C)C was read as TDP1 cell noCPT 5.8µM*, IL1B secr inh 13, TDP1 cell CPT 5.2µM*, TGFb inhibitor 2%, TDP1 block 4% and HepG2 tox 8%.
Screening NC(=O)C1(Nc2ccc(-c3ccc(Cl)cc3)cc2)CCCC1 returned TDP1 cell noCPT inconclusive, IL1B secr inh 5, TDP1 cell CPT 16µM*, TGFb inhibitor 8% and HepG2 tox -12%.
Screening COCCCNCC(O)C(F)(F)F (stereo not drawn) returned TDP1 cell noCPT 3%, IL1B secr inh 25, TDP1 cell CPT -12%, TGFb inhibitor 14%, TDP1 block 1% and HepG2 tox 13%.
CC(=O)Cn1cnc2c(sc3nc(C)cc(C)c32)c1=O was read as TDP1 cell noCPT inconclusive, IL1B secr inh -64*, TDP1 cell CPT 2%, TGFb inhibitor -3% and HepG2 tox -14%.
For COc1ccc(-c2sc3ccccc3c2C#CCCO)cc1 the results were TDP1 cell noCPT inconclusive, IL1B secr inh 0, TDP1 cell CPT 26µM*, TGFb inhibitor -6% and HepG2 tox -29%.
For COC(=O)CCN(C1CCCCC1)S(=O)(=O)c1ccc(S(=O)(=O)N2CCCCC2)cc1 the results were TDP1 cell noCPT 13µM*, IL1B secr inh -13, TDP1 cell CPT 29µM*, TGFb inhibitor 3%, TDP1 block 3% and HepG2 tox -1%.
COc1ccc(CNC(=O)C2CCN(c3nnc(C)c4c(C)n(-c5ccc(C)cc5)nc34)CC2)cc1 was read as TDP1 cell noCPT 16µM*, TDP1 cell CPT inconclusive, TGFb inhibitor inconclusive, TDP1 block 3% and HepG2 tox -33%.
Screening O=[N+]([O-])c1ccc(-c2ccc(/C=N/O)o2)cc1 returned TDP1 cell noCPT inconclusive, IL1B secr inh 9, TDP1 cell CPT -22%, TGFb inhibitor -4% and HepG2 tox -3%.
For CN(C)c1ccc(NC(=O)CSc2nnc(-c3ccco3)c(-c3ccco3)n2)cc1 the results were TDP1 cell noCPT 16µM*, IL1B secr inh -14, TDP1 cell CPT inconclusive, TGFb inhibitor 0% and HepG2 tox -2%.
Screening CC(=O)N1CCc2cc(Br)cc(S(=O)(=O)NCCc3ccc(Cl)cc3)c21 returned TDP1 cell noCPT 13%, TDP1 cell CPT 1%, TGFb inhibitor 30%, TDP1 block 9% and HepG2 tox 5%.
Cc1nc(C(F)(F)F)ccc1C(=O)N1CCC1(C)C(=O)NS(=O)(=O)c1c(C)noc1C (stereo not drawn) was read as TDP1 cell noCPT 7%, IL1B secr inh 23, TDP1 cell CPT -3%, TGFb inhibitor inconclusive and HepG2 tox 7%.
Screening Cc1ccc2oc3nc(C)c(C(=O)O)cc3c(=O)c2c1 returned TDP1 cell noCPT inconclusive, IL1B secr inh -14, TDP1 cell CPT inconclusive, TGFb inhibitor inconclusive, TDP1 block 4% and HepG2 tox 11µM*.
Screening COCc1nc2oc3ccc(C)cc3c(=O)c2cc1C(=O)OC returned TDP1 cell noCPT -8%, IL1B secr inh inconclusive, TDP1 cell CPT -9%, TGFb inhibitor 11% and HepG2 tox -18%.
`CN(CC(=O)Nc1ccc(F)cc1)C(=O)COc1ccccc1Cc1ccccc1` gave TDP1 cell noCPT inconclusive, IL1B secr inh -69*, TDP1 cell CPT inconclusive, TGFb inhibitor inconclusive and HepG2 tox 14%.
CC1(C(=O)N2CC3(CC(c4cccc(NC(=O)CC(c5ccccc5)c5ccccc5)c4)=NO3)C[C@@H]2C(N)=O)CC1 (stereo partly drawn) was read as TDP1 cell noCPT -29%, IL1B secr inh -25, TDP1 cell CPT -28%, TGFb inhibitor 6%, TDP1 block -2% and HepG2 tox -5%.
Screening CC(C)(C)C(=O)CNS(=O)(=O)c1ccc(S(=O)(=O)NC2CC2)cc1 returned TDP1 cell noCPT 2%, IL1B secr inh -2, TDP1 cell CPT -2%, TGFb inhibitor -1% and HepG2 tox -2%.
For Cc1ccc(S(=O)(=O)N2CCN(Cc3ccco3)CC2)cc1C the results were TDP1 cell noCPT 13%, IL1B secr inh 7, TDP1 cell CPT -1%, TGFb inhibitor -9%, TDP1 block 2%[56.1 µM] and HepG2 tox -14%.
For Cc1ccc(C(=O)N2CCc3ccccc32)o1 the results were TDP1 cell noCPT 3.3µM*, IL1B secr inh -4, TDP1 cell CPT -17%, TGFb inhibitor 2%, TDP1 block 6% and HepG2 tox -11%.
Screening O=C(/C=C/c1cccs1)c1ccco1 returned TDP1 cell noCPT inconclusive, IL1B secr inh -13, TDP1 cell CPT -15%, TGFb inhibitor 1% and HepG2 tox -20%.
For COc1nnc(-c2ccc(N3CCCCC3)c(NC(=O)c3ccccc3Cl)c2)c2ccccc12 the results were TDP1 cell noCPT 6.5µM*, TDP1 cell CPT 6.5µM*, TGFb inhibitor inconclusive, TDP1 block 3% and HepG2 tox -6%.
Screening COc1ccc(S(=O)(=O)N2CCCCC2)cc1NC(=O)CN(Cc1ccco1)Cc1ccco1 returned TDP1 cell noCPT inconclusive, IL1B secr inh -51*, TDP1 cell CPT inconclusive, TGFb inhibitor inconclusive, TDP1 block 1%[56.1 µM] and HepG2 tox 5%.
Screening CC(C)COc1ccc(CC(=O)NO)cc1 returned TDP1 cell noCPT inconclusive, TDP1 cell CPT 8.9µM*, TGFb inhibitor 3% and HepG2 tox 3%.
